Data published in PubChem BioAssay AID2662 (National Center for Advancing Translational Sciences (NCATS), 2010).
Screen size: about 290,000 compounds; about 110 (0.038%) were called active. Another 3% or so got no clear call; they are omitted. This is one part of a sample in which actives are shown more often than they occur. Calls follow the shape of the dose curve; as a rule, active = well fitted inhibition curve with a large enough effect in the polarisation, with a control signal flat (not every such curve was filed as active); inconclusive = small, poorly fitted or top-dose-only effect, or effect the other way, or a change in a side signal; inactive = no such curve, though single readings can be large or run the other way; the % refers to the polarisation.

The compounds below were run against Histone-lysine N-methyltransferase 2A (Homo sapiens) (UniProt Q03164) (assay: qHTS Fluorescence Polarization Assay for Inhibitors of MLL CXXC domain - DNA interaction). Settings: MLL-CXXC / FITC-HOXA9 DNA fluorescence polarization; series mostly up to 115 µM; activity change, negative = inhibition: at the top concentration.
Description: NIH Chemical Genomics Center [NCGC] NIH Molecular Libraries Probe Production centers Network [MLPCN] MLPCN Grant: DA027717-01A1 Assay Submitter (PI): John Bushweller NCGC Assay Overview: The MLL (Mixed Lineage Luekemia) gene is involved in chromosomal translocation that results in either acute lymphoid leukemia (ALL) or acute myeloid leukemia (AML). Chromasomal translocation of MLL gene is responsible for the fusion of N-terminal MLL to more than 60 different partner genes in frame. Many of the MLL partner genes contain transcription activation domains or function as transcriptional activators. Despite the heterogeneity of fusion partners, the N-terminus of MLL fusion proteins always consists of the N-terminal menin binding motif and the CXXC domain. The MLL-CXXC domain specifically recognizes unmethylated CpG sequences of the HOX-A gene. Disruption of the MLL-CXXC and HOX-A gene interaction leads to down regulation of HOX-A gene expression and may potentially reverse leukemogenesis. We have miniaturized and optimized an in-vitro assay to screen for inhibitors of the MLL-CXXC domain and HOX-A DNA interaction, which could have utility in MLL fusion leukemias.
The affinity purified MLL-CXXC domain, unlabeled HOX-A9 DNA strand, fluorescein (FLSN) labeled HOX-A9 DNA strand were kindly supplied by the laboratory of Dr. John Bushweller, University of Virginia. All reagents were stored in single use aliquots at -80C. Assay Reagents: Assay buffer: 50 mM TRIS-HCl pH 7.5, 50 mM NaCl, 1 mM DTT. Add 0.05% BSA prior to reaction setup. Assay Procedure: 1.Dispense 1 ul of a 7 uM MLL-CXXC solution prepared in assay buffer into column 1-48. 2.Transfer 23 nl of compounds and unlabeled HOX-A9 per well. 3.Incubate for 5 minutes at ambient. 4.Dispense 1ul of a 50 nM FLSN-HOX-A9 solution prepared in assay buffer into columns 1-48 5.Centrifuge for 30 seconds at 1000 RPM. 6.Incubate for 30 minutes at ambient. 7.Read using the Envision reader fluorescent polarization protocol.

Chain of Histone-lysine N-methyltransferase 2A (Homo sapiens) (Q03164 whole entry, looked up, the tested form may be a part): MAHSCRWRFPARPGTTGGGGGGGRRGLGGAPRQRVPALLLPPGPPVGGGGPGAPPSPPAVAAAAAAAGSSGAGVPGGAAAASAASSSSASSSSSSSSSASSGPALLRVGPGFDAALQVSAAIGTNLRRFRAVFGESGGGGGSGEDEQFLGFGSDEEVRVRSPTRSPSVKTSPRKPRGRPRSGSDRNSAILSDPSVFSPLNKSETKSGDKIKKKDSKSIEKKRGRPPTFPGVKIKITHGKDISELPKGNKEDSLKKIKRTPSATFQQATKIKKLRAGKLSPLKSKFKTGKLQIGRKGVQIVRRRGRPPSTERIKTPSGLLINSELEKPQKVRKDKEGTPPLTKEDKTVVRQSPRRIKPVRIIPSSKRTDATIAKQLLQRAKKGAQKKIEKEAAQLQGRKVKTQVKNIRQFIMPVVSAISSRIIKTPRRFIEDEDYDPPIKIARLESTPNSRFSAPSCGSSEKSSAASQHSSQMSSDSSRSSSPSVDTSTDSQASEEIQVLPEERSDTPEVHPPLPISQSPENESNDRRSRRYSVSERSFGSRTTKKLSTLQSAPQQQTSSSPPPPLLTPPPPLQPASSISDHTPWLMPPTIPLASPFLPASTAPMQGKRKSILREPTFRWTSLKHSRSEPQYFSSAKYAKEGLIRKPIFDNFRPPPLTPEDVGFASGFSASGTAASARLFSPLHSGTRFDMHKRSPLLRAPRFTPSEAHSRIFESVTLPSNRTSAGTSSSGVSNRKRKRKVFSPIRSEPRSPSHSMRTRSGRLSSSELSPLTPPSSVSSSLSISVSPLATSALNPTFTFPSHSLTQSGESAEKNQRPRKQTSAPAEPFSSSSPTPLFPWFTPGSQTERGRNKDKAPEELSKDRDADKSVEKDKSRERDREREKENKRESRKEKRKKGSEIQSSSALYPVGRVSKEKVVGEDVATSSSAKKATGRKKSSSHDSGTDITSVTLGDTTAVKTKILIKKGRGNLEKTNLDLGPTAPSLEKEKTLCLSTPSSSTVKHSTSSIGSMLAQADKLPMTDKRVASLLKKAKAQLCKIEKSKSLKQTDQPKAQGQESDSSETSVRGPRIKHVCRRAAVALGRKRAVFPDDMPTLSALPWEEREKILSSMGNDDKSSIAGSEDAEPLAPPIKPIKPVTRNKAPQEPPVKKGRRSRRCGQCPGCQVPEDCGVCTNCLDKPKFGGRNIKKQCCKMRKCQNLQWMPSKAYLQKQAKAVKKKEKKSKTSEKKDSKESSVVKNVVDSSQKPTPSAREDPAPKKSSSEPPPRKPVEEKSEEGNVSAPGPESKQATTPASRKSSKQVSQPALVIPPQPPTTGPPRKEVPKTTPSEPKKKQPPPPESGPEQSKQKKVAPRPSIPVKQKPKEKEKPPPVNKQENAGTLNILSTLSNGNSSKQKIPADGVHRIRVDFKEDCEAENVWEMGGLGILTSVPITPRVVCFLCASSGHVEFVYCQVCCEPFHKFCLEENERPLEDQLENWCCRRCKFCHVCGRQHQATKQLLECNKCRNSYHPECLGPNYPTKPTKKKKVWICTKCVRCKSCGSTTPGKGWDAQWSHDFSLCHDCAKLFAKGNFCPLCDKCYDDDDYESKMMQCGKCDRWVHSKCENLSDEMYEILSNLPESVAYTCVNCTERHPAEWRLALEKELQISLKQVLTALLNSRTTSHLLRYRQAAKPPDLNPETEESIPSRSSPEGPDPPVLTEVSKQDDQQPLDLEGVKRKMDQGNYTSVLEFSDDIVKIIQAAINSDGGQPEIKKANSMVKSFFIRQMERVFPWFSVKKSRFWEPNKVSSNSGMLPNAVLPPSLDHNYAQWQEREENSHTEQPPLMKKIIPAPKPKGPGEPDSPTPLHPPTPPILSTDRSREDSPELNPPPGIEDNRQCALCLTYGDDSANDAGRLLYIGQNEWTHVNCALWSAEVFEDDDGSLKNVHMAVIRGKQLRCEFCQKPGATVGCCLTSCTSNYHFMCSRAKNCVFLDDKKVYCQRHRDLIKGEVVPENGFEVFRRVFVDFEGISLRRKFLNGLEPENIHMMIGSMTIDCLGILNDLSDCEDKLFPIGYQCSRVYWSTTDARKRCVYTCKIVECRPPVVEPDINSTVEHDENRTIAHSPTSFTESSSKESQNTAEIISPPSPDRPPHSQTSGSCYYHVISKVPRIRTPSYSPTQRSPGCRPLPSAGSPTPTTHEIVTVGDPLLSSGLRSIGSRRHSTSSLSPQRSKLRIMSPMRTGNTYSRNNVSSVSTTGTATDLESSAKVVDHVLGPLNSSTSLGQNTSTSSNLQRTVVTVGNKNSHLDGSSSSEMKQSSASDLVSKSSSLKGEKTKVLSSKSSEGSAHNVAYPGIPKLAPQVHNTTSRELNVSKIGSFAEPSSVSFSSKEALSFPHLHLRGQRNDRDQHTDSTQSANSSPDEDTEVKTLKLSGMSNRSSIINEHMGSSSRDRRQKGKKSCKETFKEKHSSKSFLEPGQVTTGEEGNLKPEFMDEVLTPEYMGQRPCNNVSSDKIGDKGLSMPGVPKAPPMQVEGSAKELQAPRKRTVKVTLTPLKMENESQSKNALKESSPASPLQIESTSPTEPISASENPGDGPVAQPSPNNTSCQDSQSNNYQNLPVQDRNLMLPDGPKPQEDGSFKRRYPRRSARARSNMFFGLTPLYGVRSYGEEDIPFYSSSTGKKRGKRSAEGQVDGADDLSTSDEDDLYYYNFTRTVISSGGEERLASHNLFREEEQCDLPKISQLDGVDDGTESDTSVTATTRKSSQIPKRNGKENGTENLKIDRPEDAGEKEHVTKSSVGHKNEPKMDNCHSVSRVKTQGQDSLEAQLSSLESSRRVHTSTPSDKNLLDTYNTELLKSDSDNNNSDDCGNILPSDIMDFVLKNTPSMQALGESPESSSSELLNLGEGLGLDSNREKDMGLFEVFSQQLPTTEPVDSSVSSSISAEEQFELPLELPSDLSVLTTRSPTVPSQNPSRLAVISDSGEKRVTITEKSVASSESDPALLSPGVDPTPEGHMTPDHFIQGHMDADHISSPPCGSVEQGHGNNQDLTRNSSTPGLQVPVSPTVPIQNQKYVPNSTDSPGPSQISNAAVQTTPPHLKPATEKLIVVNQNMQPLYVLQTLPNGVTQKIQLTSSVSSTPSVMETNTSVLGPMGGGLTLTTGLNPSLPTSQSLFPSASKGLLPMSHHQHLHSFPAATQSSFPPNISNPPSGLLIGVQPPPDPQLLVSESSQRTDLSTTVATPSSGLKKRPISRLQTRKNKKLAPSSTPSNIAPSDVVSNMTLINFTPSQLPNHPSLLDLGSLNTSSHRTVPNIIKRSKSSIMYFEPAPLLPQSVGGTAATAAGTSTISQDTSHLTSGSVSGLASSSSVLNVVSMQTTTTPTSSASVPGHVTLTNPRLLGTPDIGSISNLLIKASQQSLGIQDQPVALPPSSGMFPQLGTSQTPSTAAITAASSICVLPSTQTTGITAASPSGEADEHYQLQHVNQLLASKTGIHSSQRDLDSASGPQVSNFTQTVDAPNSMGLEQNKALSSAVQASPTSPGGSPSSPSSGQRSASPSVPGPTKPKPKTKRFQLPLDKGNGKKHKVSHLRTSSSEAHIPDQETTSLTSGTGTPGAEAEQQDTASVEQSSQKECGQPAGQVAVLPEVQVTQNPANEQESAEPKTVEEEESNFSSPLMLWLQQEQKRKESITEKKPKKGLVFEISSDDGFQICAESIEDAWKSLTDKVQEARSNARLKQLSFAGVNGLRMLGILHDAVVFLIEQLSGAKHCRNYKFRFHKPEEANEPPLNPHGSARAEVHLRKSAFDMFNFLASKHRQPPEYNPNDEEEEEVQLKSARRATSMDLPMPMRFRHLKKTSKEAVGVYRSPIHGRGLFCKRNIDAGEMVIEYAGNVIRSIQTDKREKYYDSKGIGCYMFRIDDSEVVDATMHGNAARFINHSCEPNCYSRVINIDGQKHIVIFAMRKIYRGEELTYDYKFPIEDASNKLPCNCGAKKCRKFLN

Activity change, negative = inhibition, inactive:
CCOC(=O)c1c(C)[nH]c(C(=O)NCCN2CCOCC2)c1C 6.14%
CC(C)=CCN1CCN(Cc2cc3ccccc3[nH]2)CC1CCO (configuration not stated) 2.45%
O=C(CCS(=O)(=O)c1ccccc1)NC1CCCC1 -6.29%
COc1ccc(-c2cc(=O)oc3cc(OCC(=O)N(C)C4CCS(=O)(=O)C4)ccc23)cc1 (configuration not stated) 0.391%
COc1ccc(-c2cc(=O)oc3cc(OC(C)C(=O)Nc4ccc(CN5CCOCC5)cc4)ccc23)cc1 (configuration not stated) 16.7%
COc1ccc(C(=O)Nc2ccc(C(=O)NCC3CCCO3)cc2)c(OC)c1OC (configuration not stated) -5.91%
O=C(COc1ccc(Cl)cc1)Nc1ccc2c(c1)OCO2 -10.7%
O=C(Cc1ccc(Cl)cc1)NC(=S)Nc1ccccc1O 15%
CN1C(=O)[C@H]2[C@@H](C3CC3)N3C(=O)CN(Cc4ccccc4)C(=O)[C@@]3(C)[C@H]2C1=O -2.11%
COCC1CCN(C(=O)C2CCC(=O)N(CC3CCCCC3)C2)CC1 (configuration not stated) 22.3%
O=C(NCCCN1CCOCC1)C1CCCN(S(=O)(=O)N2CCCCC2)C1 (configuration not stated) 0.988%
Cc1ccc(NC(=O)NC(=O)c2ccccc2)cc1F 15.1%
COc1cc2c(cc1OC)[C@@H](Cc1cc(OC)c(OC)c(OC)c1)[N+](C)(CCCOC(=O)CC/C=C/CCC(=O)OCCC[N+]1(C)CCc3cc(OC)c(OC)cc3[C@H]1Cc1cc(OC)c(OC)c(OC)c1)CC2 (some centres not stated) -5.96%
CSc1ccccc1OCc1cc(C(=O)N2C[C@H]3CC[C@H]2C3)no1 4.47%
Cc1ccc(C(=O)NCC(=O)OCc2nnc(-c3ccccc3)o2)cc1 -10.8%
O=c1[nH]cnc(O)c1C(c1ccc(F)cc1)c1c(O)nc[nH]c1=O -8.5%
COc1ccc(CN2CCCC(N3CCc4ccccc4C3)C2)c(O)c1 (configuration not stated) -1.21%
Cc1ccc(CN(C)Cc2cc(=O)oc3cc(C)c(Cl)cc23)cc1 15.9%
O=C(NCc1ccccc1)C(c1ccccc1)N(C(=O)c1csnn1)c1ccc(F)cc1 (configuration not stated) 21.8%
Cc1ccc(-c2csc(N3CCN(c4cc5c(cc4Cl)nc(-c4ccncc4)n5CCOCCO)CC3)n2)cc1 17.7%
COc1ccc(C(=O)CCC(=O)Nc2cccnc2)c(OC)c1 24.3%
CC(=O)N[C@@H](C)C(=O)N1CCC(n2nccc2NC(=O)CCCc2ccccc2)CC1 4.89%
Clc1ccc(C(Cn2ccnc2)OCc2ccsc2Cl)c(Cl)c1 (configuration not stated) 0.809%
CCOC(CNC(=O)C(=O)NCC(c1ccco1)N1CCN(c2ccc(OC)cc2)CC1)OCC (configuration not stated) -8.29%
O=C(O)c1ccccc1C(=O)NC1=NN(c2ccccc2)CC1 2.1%
CC(C)NC(=O)C(c1ccc(F)cc1)N(C(=O)CCC(=O)Nc1ccccn1)c1ccccc1F (configuration not stated) -3.67%
CCc1nc2nc(C)c(NS(=O)(=O)c3ccc4c(c3)CCCC4)c(=O)n2[nH]1 -9.81%
C[C@H](NC(=O)C1CC(=O)N(c2ccc3c(c2)OCCO3)C1)C(=O)N1CCC(C(=O)O)CC1 (some centres not stated) 13.2%
Cc1cc(C)cc(N(CCC#N)C(=O)CN2C(=O)NC3(CCCC3)C2=O)c1 -1.49%
Cc1cccc(NS(=O)(=O)c2ccc([N+](=O)[O-])cc2)n1 0.441%
COc1ccc(OCCn2ccnc2C)cc1 -0.496%
O=C(CN1CCC(NC(=O)C2CC2)CC1)Nc1ccccc1[N+](=O)[O-] 2.95%
CCc1ccccc1NC(=S)Nc1cc(OC)c(NC(=O)C(C)C)cc1OC 3.05%
O=S1(=O)CCO[C@H]2Cc3ccccc3[C@H]2N1Cc1ccccc1 -1.12%
COc1cc(C)c(C)cc1S(=O)(=O)N1CCCc2ccccc21 1.1%
CC(=O)c1ccc(OCC(O)CN2CCN(S(=O)(=O)c3cccc(Br)c3)CC2)cc1 (configuration not stated) 2.81%
CC(C)(C)c1ccc(C(=O)N2CCN(CCNC(=O)C(=O)Nc3ccc(F)cc3)CC2)cc1 -10.7%
Cc1ccc(S(=O)(=O)NCCCn2ccnc2)cc1C(=O)NC(C)C -5.36%
CS(=O)(=O)N(CC(=O)Nc1ccc(F)cc1)C1CCCCC1 -8.63%
S=C(Nc1ccc(Cl)cc1Cl)N1CCCC1 8.17%
CCOC(=O)[C@@H]1[C@H]2COc3ccc(Br)cc3[C@H]2N2C(=O)N(c3ccc(Cl)cc3)C(=O)[C@@]12C -3.58%
O=C(N/N=C/c1cccnc1)c1ccc(NC(=O)c2ccc(F)cc2)cc1 -6.31%
CCc1ccc(C(=O)NN=C2CCCCCC2)s1 -6.71%
Cc1cccc(OCC(O)CN2CCN(S(=O)(=O)c3ccc(C)cc3C)CC2)c1 (configuration not stated) -3.59%
O=S(=O)(NC1CCCCC1N1CCN(c2ccccc2F)CC1)c1ccccc1 (configuration not stated) -0.732%
O=C1C2CCCN2C(=O)N1CCCCN1CCN(c2cccc(C(F)(F)F)c2)CC1 (configuration not stated) -0.642%
COC(=O)c1cc(S(=O)(=O)Nc2ccc(C)c(F)c2)c[nH]1 5.77%
O=C(c1ccccc1)N1CCN(C(=O)c2cc3nc(-c4ccccc4)cc(C(F)(F)F)n3n2)CC1 -7.71%
C/C=C/C=N/NC(=O)c1ccncc1 -7.45%
NC(=O)c1cc(S(=O)(=O)N2CCCC2)ccc1OCc1ccc(F)cc1 13.4%
COc1ccc2c(c1OC)C(=O)N(c1ccc(O)cc1)C2 -1.66%
CCOC(=O)c1cccc(NC(=O)C2CCN(c3ncnc4c3nc3n4CCCCC3)CC2)c1 1.78%
CC(=O)N(C)c1ccc(NC(=O)Nc2cccc3ccccc23)cc1 -9.5%
COc1cccc(CN(C)CC2CCCN(CCc3ccc(Cl)cc3)C2)c1OC (configuration not stated) -12.2%
O=C(COc1ccc(Cl)cc1Cl)N/N=C/c1ccccn1 24%
Cc1cc(N=Nc2ccc3ccccc3c2)ccc1O -3.97%
COc1ccc(NC(=O)CC2C(=O)NC3CCCCC3N2C(=O)c2ccc(F)cc2)cc1 (configuration not stated) 18.1%
Cc1ccc(-c2noc(CNC(=O)c3ccoc3C)n2)cc1 -2.13%
Cc1ccc(NC(=O)CSc2nn3c(=O)c(C)nnc3s2)cc1Cl 4.2%
CC(C)c1ccc(C2C(C(=O)c3ccco3)=C(O)C(=O)N2CC2CCCO2)cc1 (configuration not stated) 6.78%
C=C1C(=CC=C2CCC[C@@]3(C)[C@@H]2CC[C@H]3[C@H](C)CCCC(C)C)C[C@@H](O)C[C@@H]1O -2.06%

Potency, inactive:
COc1ccc(N(CC(=O)Nc2ccc(F)c(F)c2)S(=O)(=O)c2c(C)[nH]c(=O)[nH]c2=O)cc1
